Experimental findings from PubChem BioAssay (NCI) are described below.

The panel holds about 83,000 compounds, 20% with a hit somewhere; the sample as a whole holds those more often.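 In brief: 96-well plates, 48 h treatment, single concentration, percent growth endpoint.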 Values without a mark were called inactive. Activity calls are given as the source filed them. How the source made its calls: active means growth percent below 10; inactive means the rest.

What all share (experiment): NCI-60 one-dose screen, 48 h (100 = growth as untreated, 0 = no growth, -100 = all killed)
One test deals with SR leukemia. To be noted: 10 µM unless noted.
Another test concerns RPMI-8226 leukemia. To be noted: 10 µM unless noted.
In a further test the test system is OVCAR-8 ovarian. To be noted: 10 µM unless noted.
A further test has as its system OVCAR-5 ovarian. The conditions noted are these: 10 µM unless noted.
A further test deals with OVCAR-4 ovarian. To be noted: 10 µM unless noted.
Another test has as its system SK-OV-3 ovarian. The conditions noted are these: 10 µM unless noted.
The test system of a further test is IGROV1 ovarian. The conditions noted are these: 10 µM unless noted.
Another test deals with HS 578T breast. The conditions noted are these: 10 µM.
The next test has as its system NCI/ADR-RES ovarian. To be noted: 10 µM unless noted.
In another test the test system is T-47D breast. To be noted: 10 µM unless noted.
A further test concerns BT-549 breast. To be noted: 10 µM unless noted.
The test system of another test is MDA-MB-435 melanoma. The conditions noted are these: 10 µM unless noted.
A further test concerns SW-620 colon. To be noted: 10 µM unless noted.
The next test deals with MCF7 breast. The conditions noted are these: 10 µM unless noted.
Another test relates to HCT-116 colon. To be noted: 10 µM unless noted.
Another test relates to HCC-2998 colon. The conditions noted are these: 10 µM unless noted.
The next test concerns KM12 colon. The conditions noted are these: 10 µM unless noted.
The next test relates to OVCAR-3 ovarian. The conditions noted are these: 10 µM unless noted.

Regarding `CCC1CCc2nc3sc(C(=O)Nc4cccc(F)c4)c(N)c3cc2C1` (stereo unspecified), the growth with SR leukemia was 12.5%; in the test on RPMI-8226 leukemia it was 44.9%; with OVCAR-8 ovarian, 86.6%; with OVCAR-5 ovarian it was 90.5%; in the test with OVCAR-4 ovarian, 99.2%; in the test on SK-OV-3 ovarian, 83.1%. Besides, the growth in the test on IGROV1 ovarian was 89.2%; in the test with HS 578T breast it was 79.5%; in the test on NCI/ADR-RES ovarian it was 61.8%; in the test with T-47D breast, 89.9%; in the test on BT-549 breast, 88.1%; in the test on MDA-MB-435 melanoma, -12.6% (active). For the same compound, the growth is 40.6% in the test on SW-620 colon; 12.6% in the test on MCF7 breast; 60% with HCT-116 colon; 91.6% in the test on HCC-2998 colon; 41.3% in the test with KM12 colon.
Consider `COc1ccc(/C(=C\c2cc(OC)c(OC)c(OC)c2)C(=O)Nc2nc3ccc(Cl)cc3s2)cc1`, for which the growth was 76.4% in the test with SR leukemia; 80.8% with RPMI-8226 leukemia; 94.1% with OVCAR-8 ovarian; 97.2% with OVCAR-5 ovarian; 104% in the test on OVCAR-4 ovarian; 98.4% in the test with SK-OV-3 ovarian. Further, the growth was 106% in the test with IGROV1 ovarian; 100% in the test with HS 578T breast; 92% with NCI/ADR-RES ovarian; 86.7% in the test with T-47D breast; 98.3% in the test on BT-549 breast; 100% in the test with MDA-MB-435 melanoma. The growth in the test on SW-620 colon is 105%; with MCF7 breast it was 98.9%; with HCC-2998 colon, 104%; in the test on KM12 colon, 94.2%.
As for `CCCCCCCCCCC(C(O)c1ccccc1)N1CCCCC1` (stereo unspecified), the growth was 0.484% (active) in the test with SR leukemia; -50.3% (active) with RPMI-8226 leukemia; 62.8% in the test on OVCAR-8 ovarian; 47.4% in the test with OVCAR-5 ovarian; 41% in the test on OVCAR-4 ovarian; 36.1% with SK-OV-3 ovarian. Moreover, the growth in the test with IGROV1 ovarian was 2.8% (active); in the test with HS 578T breast it was 18.3%; with NCI/ADR-RES ovarian, 49.8%; in the test on T-47D breast it was -33.7% (active); with BT-549 breast, 79.7%; in the test on MDA-MB-435 melanoma, -54.3% (active). Besides, the growth was -30.8% (active) with SW-620 colon, -65.4% (active) in the test on MCF7 breast, 49.1% with HCC-2998 colon and 8.17% (active) in the test with KM12 colon.
With `O=C(c1ccccc1)N(CCCCl)C(=O)N(CCCCl)C(=O)c1ccccc1`, the growth in the test on SR leukemia is 101%; in the test on RPMI-8226 leukemia it was 88.1%; in the test with OVCAR-8 ovarian it was 97.2%; in the test with OVCAR-5 ovarian, 87%; in the test on SK-OV-3 ovarian, 84.5%; with IGROV1 ovarian, 90.7%. The growth is 93.7% in the test on OVCAR-3 ovarian; 93.9% in the test on HS 578T breast; 91.1% in the test on NCI/ADR-RES ovarian; 93.1% in the test on T-47D breast; 103% with BT-549 breast; 89.6% in the test on MDA-MB-435 melanoma. The growth in the test with SW-620 colon is 89.8%; with MCF7 breast, 119%; in the test with HCT-116 colon it was 90.9%; in the test on HCC-2998 colon it was 95.3%; with KM12 colon it was 88.3%.
On to `NC(=Nc1ccccc1)SCCCSC(N)=Nc1ccccc1`, for which the growth with SR leukemia was 94.6%; with RPMI-8226 leukemia, 73.4%; in the test with OVCAR-8 ovarian, 86.4%; in the test with OVCAR-5 ovarian, 86.4%; with OVCAR-4 ovarian, 76.8%; in the test on SK-OV-3 ovarian, 97.3%. The growth in the test on IGROV1 ovarian is 80.1%; in the test on HS 578T breast, 89%; in the test on NCI/ADR-RES ovarian, 85.5%; in the test on T-47D breast it was 70.1%; with BT-549 breast, 92.9%; in the test with MDA-MB-435 melanoma it was 89.8%. Further, the growth was 95.4% with SW-620 colon; 90.9% with MCF7 breast; 90.5% in the test with HCT-116 colon; 99.2% with HCC-2998 colon; 94.7% in the test with KM12 colon.
For `COC1=CC(c2ccc[nH]2)=N/C1=C\c1[nH]c(C)c(C(=O)CCCCCCCCC(=O)O[C@H]2CC[C@H]3C4CCc5cc(O)ccc5C4CC[C@]23C)c1C` (stereo partly specified), the growth is -14.6% (active) in the test on SR leukemia; 33.2% in the test on RPMI-8226 leukemia; 12.2% with OVCAR-8 ovarian; 52.1% in the test with OVCAR-5 ovarian; 49.2% in the test on SK-OV-3 ovarian; 22.7% with IGROV1 ovarian. Also, the growth in the test on OVCAR-3 ovarian was 13.7%; with HS 578T breast, 10.7%; with NCI/ADR-RES ovarian, 68.3%; in the test on T-47D breast it was 29.8%; in the test with BT-549 breast, 38.3%; in the test on MDA-MB-435 melanoma, 14.3%. Also, the growth with SW-620 colon is 6.58% (active); in the test with MCF7 breast it was 24.1%; in the test with HCT-116 colon it was 7.77% (active); with HCC-2998 colon, 26.2%; in the test on KM12 colon it was 17.5%.
With `CCN(CC)c1ccc2nc3c4ccccc4c(=O)cc-3n(-c3ccccc3)c2c1`, the growth in the test on SR leukemia is -5.63% (active); in the test with RPMI-8226 leukemia, 6.27% (active); in the test on OVCAR-8 ovarian, 7.52% (active); with OVCAR-5 ovarian it was 10.7%; with OVCAR-4 ovarian it was 6.28% (active); in the test with SK-OV-3 ovarian, 3.71% (active). Further, the growth in the test with OVCAR-3 ovarian is -52.6% (active); in the test on HS 578T breast it was -17.8% (active); with T-47D breast, -7.93% (active); in the test with BT-549 breast, -21.7% (active); in the test with MDA-MB-435 melanoma, -36.3% (active); in the test on MCF7 breast, -7.24% (active). Also, the growth with HCT-116 colon is -31.7% (active); with HCC-2998 colon it was -6.62% (active); in the test with KM12 colon it was -5.68% (active).
As for `O=C(Nc1ccc2ncnc(Nc3ccc(F)c(Cl)c3)c2c1)c1cccs1`, the growth with SR leukemia is 11.3%; with RPMI-8226 leukemia it was 53%; in the test on OVCAR-8 ovarian it was 66.2%; with OVCAR-5 ovarian, 76.1%; in the test on OVCAR-4 ovarian it was 47.1%; in the test with SK-OV-3 ovarian, 54%. For the same compound, the growth in the test with IGROV1 ovarian was 38.7%; in the test with HS 578T breast, 72.2%; in the test on NCI/ADR-RES ovarian it was 60.7%; in the test with T-47D breast, 28.8%; in the test with BT-549 breast it was 68.3%; with MDA-MB-435 melanoma, 70.2%. Besides, the figures for the growth in the test on SW-620 colon, in the test on MCF7 breast and in the test with HCT-116 colon were 93.2%, 56.1% and 54.7%, respectively.
As to `NC(=S)N/N=C(/c1cccs1)C1CC1`, the growth in the test on SR leukemia was 120%; in the test on RPMI-8226 leukemia, 63.2%; in the test with OVCAR-8 ovarian, 67.7%; in the test on OVCAR-5 ovarian it was 90.9%; with OVCAR-4 ovarian it was 82.8%; in the test with SK-OV-3 ovarian, 103%. The growth was 53.5% in the test with IGROV1 ovarian; 51.5% in the test with OVCAR-3 ovarian; 20.6% in the test on T-47D breast; 97.8% in the test with BT-549 breast; 87.4% with MDA-MB-435 melanoma; 71.6% in the test with SW-620 colon. The growth in the test with MCF7 breast is 22.5%; in the test on HCT-116 colon, 7.8% (active); with HCC-2998 colon, 96.9%; with KM12 colon, 105%.
